{"source": "PubChem BioAssay (NCATS)", "note": "Results filed as inconclusive are left out. Unmarked numbers belong to inactive results. Activity calls are given as the source filed them. Calls follow the shape of the dose curve; as a rule, active = well fitted inhibition curve with a large enough effect; inconclusive = small, poorly fitted or top-dose-only effect; inactive = flat fitted curve, though single readings scatter. % is scaled to controls: 0 for no effect and ±100 for the full control effect; potency is read from the fitted curve at half-maximal effect."}
{"test": "P-glycoprotein substrates identified in KB-8-5-11 adenocarcinoma cell line, qHTS therapeutic library screen (AID 1346987); also: nearly all actives have a fitted effect of over 65% in size", "settings": "KB-8-5-11 (P-gp overexpressing) viability, CellTiter-Glo, 72 h; series mostly up to 44.5 µM; activity change, negative = cytotoxicity: at the top concentration", "in_short": "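Luminescence from CellTiter-Glo, read 5 min after addition, quantified survival of KB-8-5-11 (P-gp-overexpressing) cells exposed to compounds for 72 h. AC50 was derived from concentration-response curves.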"}
{"smiles": "CNCc1ccc(-c2cc(-c3nc(-c4ccc(S(=O)(=O)C(C)C)cc4)cnc3N)on2)cc1", "Potency": "1.3 µM (active)"}
{"smiles": "CC1=C(C(=O)O)/C(=C\\CO[C@@H]2O[C@H](CO)[C@@H](O)[C@H](O)[C@H]2O)C(OC(=O)/C=C/c2ccc(O)cc2)C1", "note": "(stereo partly drawn)", "outcome": "inactive [at 17.3 µM]"}
{"smiles": "OC/C=C/c1ccc(O[C@@H]2O[C@H](CO)[C@@H](O)[C@H](O)[C@H]2O)cc1", "activity change, negative = cytotoxicity": "-0.22%"}
{"smiles": "CCCn1c(=O)c2[nH]c(-c3ccc(OCC(=O)O)cc3)nc2n(CCC)c1=O", "outcome": "inactive"}
{"smiles": "Cc1cc(C(=O)N2Cc3cnn(C)c3Nc3ccccc32)ccc1CNC(=O)N1CCC[C@H]1C(=S)N1CCCN(C)CC1", "activity change, negative = cytotoxicity": "5.53%"}
{"smiles": "CC1=CC(=O)C(=C(C)C)CC2C1CCC2(C)O", "note": "(stereo not drawn)", "activity change, negative = cytotoxicity": "-3.42%"}
{"smiles": "C[C@@H]1C(=O)O[C@H](C)[C@H]1CC(=O)[C@](C)(O)[C@H]1CC[C@@]2(O)C3=CC(=O)[C@@H]4C[C@@H](O)[C@@H](O)C[C@]4(C)C3CC[C@]12C", "note": "(stereo partly drawn)", "activity change, negative = cytotoxicity": "-1.59% [at 17.3 µM]"}
{"smiles": "Cc1cc(Nc2cc(N3CCN(C)CC3)nc(/C=C/c3ccccc3)n2)n[nH]1", "Potency": "7.31 µM (active)"}
{"smiles": "C/C(=C\\CC[C@@H](C)[C@H]1CC(O)[C@@]2(C)C3CC[C@H]4C(C)(C)[C@@H](OC5OCC(O)C(O)C5OC5OC(CO)C(O)C(O)C5O)CC[C@@]45C[C@@]35CC(O)[C@]12C)C(=O)O", "note": "(stereo partly drawn)", "outcome": "inactive [at 17.3 µM]"}
{"smiles": "O=C(c1cn(Cc2cncn2Cc2ccc(Br)cc2)cc1-c1cccc2ccccc12)N1CCOCC1", "Potency": "4.11 µM (active)"}
{"smiles": "C=C(C(=O)O)[C@@H]1CC[C@@]2(C)CC[C@H](O)[C@@]2(C(C)=O)C1", "outcome": "inactive"}
{"smiles": "CC1(C)C2CC=C(COC3OC(COC4OCC(O)(CO)C4O)C(O)C(O)C3O)C1C2", "note": "(stereo not drawn)", "outcome": "inactive [at 17.3 µM]"}
{"smiles": "COC(=O)CC1CC(c2ccc(O)cc2)=NO1", "note": "(stereo not drawn)", "activity change, negative = cytotoxicity": "-16.5%"}
{"smiles": "CC1(C)CC[C@]2(C(=O)O[C@@H]3O[C@H](CO)[C@@H](O)[C@H](O)[C@H]3O)CC[C@]3(C)C(=CCC4[C@@]5(C)C[C@@H](O)[C@H](O)C(C)(C)C5CC[C@]43C)C2[C@@H]1O", "note": "(stereo partly drawn)", "activity change, negative = cytotoxicity": "0.909% [at 17.3 µM]"}
{"smiles": "COc1ccc2cc(C(C)C(=O)Oc3ccc(C(N)=S)cc3)ccc2c1", "note": "(stereo not drawn)", "activity change, negative = cytotoxicity": "6.8%"}
{"smiles": "CC1(C)CCCC2(C)C(CO)C(CO)=CCC12", "note": "(stereo not drawn)", "activity change, negative = cytotoxicity": "-5.95%"}
{"smiles": "CCNC(=O)C1OC(n2cnc3c(N)nc(NCCc4ccc(CCC(=O)O)cc4)nc32)C(O)C1O", "note": "(stereo not drawn)", "activity change, negative = cytotoxicity": "-5.42%"}
{"smiles": "NC[C@@](O)(c1ccc(Cl)cc1)c1ccc(-c2cn[nH]c2)cc1", "Potency": "9.2 µM (active)"}
{"smiles": "CC(C)c1ccc2c(c1)C(=O)CC1[C@@](C)(C(=O)O)CCC[C@]21C", "note": "(stereo partly drawn)", "activity change, negative = cytotoxicity": "7.11%"}
{"smiles": "O=C(O)c1cc(I)ccc1NC(=O)[C@H](Cc1ccccc1)NCc1ccccc1", "activity change, negative = cytotoxicity": "6.68%"}
{"smiles": "C[C@@H]1CC[C@]2(C(=O)O)CC[C@]3(C)C(=CCC4[C@@]5(C)C[C@@H](O)[C@H](O)[C@@](C)(CO)C5CC[C@]43C)C2[C@]1(C)O", "note": "(stereo partly drawn)", "activity change, negative = cytotoxicity": "0.128% [at 17.3 µM]"}
{"smiles": "O=C(O)c1cccc(S(=O)(=O)N2CCc3ccccc3C2)c1", "outcome": "inactive"}
{"smiles": "CC1OC(OC2CCC3(C)C(CCC4(C)C3CC=C3C5CC(C)(C)CCC5(C(=O)OC5OC(CO)C(O)C(O)C5O)CCC34C(=O)O)C2(C)C)C(O)C(O)C1O", "note": "(stereo not drawn)", "outcome": "inactive [at 17.3 µM]"}
{"smiles": "C=C(C(=O)OC)C1C(O)CC2(C)C(O)CCC(=O)C2C1O", "note": "(stereo not drawn)", "activity change, negative = cytotoxicity": "0.374%"}
{"smiles": "C=C1C[C@@]23CCC4[C@@](C)(CCC[C@@]4(C)C(=O)OC)C2CC[C@@H]1C3", "note": "(stereo partly drawn)", "activity change, negative = cytotoxicity": "-22%"}
{"smiles": "CC(=O)OC12COC1CC(O)C1(C)C(=O)C(O)C3=C(C)C(OC(=O)C(O)C(NC(=O)OC(C)(C)C)c4ccccc4)CC(O)(C(OC(=O)c4ccccc4)C21)C3(C)C", "note": "(stereo not drawn)", "Potency": "0.164 µM (active)"}
{"smiles": "N#Cc1ccc(C(=O)N2CCC3(CC2)N=C(N)c2c(F)ccc(F)c2N3)cn1", "activity change, negative = cytotoxicity": "-9.09%"}
{"smiles": "C=C1C(=O)O[C@@H]2C/C(C)=C\\C(=O)/C=C(\\C)[C@@H](OC(=O)/C(C)=C\\C)[C@H](O)[C@@H]12", "Potency": "4.04 µM (active)"}
{"smiles": "CC1CCC2(C(=O)O)CCC3(C)C(=CCC4C5(C)CCC(OC(=O)/C=C/c6ccccc6)C(C)(C)C5CCC43C)C2C1C", "note": "(stereo not drawn)", "activity change, negative = cytotoxicity": "-2.86% [at 17.3 µM]"}
{"smiles": "COc1cccc(-c2cc(NCc3ccc4c(c3)OCO4)nc(N)n2)c1", "Potency": "0.164 µM (active)"}
{"smiles": "Nc1nc2c(c(N3CCNCC3)n1)CCC1=C2[C@@H]2CCCC[C@@H]2O1", "activity change, negative = cytotoxicity": "-27.4%"}
{"smiles": "O=C(COc1cccc2c(=O)[nH]ccc12)c1ccccc1", "activity change, negative = cytotoxicity": "-9.03%"}
{"smiles": "C=C1C(O)C(O)C2(CC3C(C)=CCC4C(C)(CO)CCCC34C)OC2C1O", "note": "(stereo not drawn)", "activity change, negative = cytotoxicity": "-3.22%"}
{"smiles": "CC(C)c1cc2c(c(O)c1O)[C@@]13CCCC(C)(C)[C@@H]1[C@H](OC3=O)C2=O", "activity change, negative = cytotoxicity": "-14.1%"}
{"smiles": "CCN1CCN(Cc2ccc(NC(=O)c3ccc(C)c(/C=C/c4cnc5[nH]ccc5c4OC)c3)cc2C(F)(F)F)CC1", "Potency": "23.1 µM (active)"}
{"smiles": "O=C(NCC(O)CO)c1ccncc1Nc1ccc(I)cc1F", "note": "(stereo not drawn)", "activity change, negative = cytotoxicity": "-15%"}
{"smiles": "O=C(/C=C/c1ccc(O)cc1)N[C@@H](Cc1ccc(O)cc1)C(=O)O", "outcome": "inactive"}
{"smiles": "CON(C)C(=O)[C@H](O)[C@H](Cc1ccccc1)NC(=O)c1cc2cc(Cl)ccc2[nH]1", "activity change, negative = cytotoxicity": "-6.38%"}
